Test results published in PubChem BioAssay.
The source made the active and inactive calls. Unless noted, no rule for the calls is given here.

Assays:
[1] = system: Wnt5a (protein binding on small-molecule microarray); assay: small molecules binding Wnt5a protein – biophysical, small-molecule microarray, 635/667 nm fluorescence, primary screen (AID 1142); details: 635 nm fluorescence, higher = more signal;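 also: fluorescence read at 667 nm with signal to noise per printed feature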
[2] = ATP-based viability of Huh7 replicon cells – cell-based, CellTiter-Glo luminescence, basal, 48 h, cytotoxicity control for HCV replication inhibitor project, primary screen (AID 1143); details: higher = more signal, called active from +8 up or from −8 down;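 also: Huh7 hepatoma cells carrying a hepatitis C replication reporter with no stimulus; test concentration not given here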
[3] = Pseudomonas biofilm growth suppression – PAO1 strain, BacTiter-Glo luminescence, LB-PBS, primary screen (AID 1144); details: P. aeruginosa PAO1 biofilm, 12 h, higher = more signal
[4] = basal CRE-LacZ reporter activity in PC12 – cell-based, unstimulated, primary screen (AID 1145); details: no forskolin, luminescence, 4.5 h, higher = more signal, called active from +8 up or from −8 down
[5] = forskolin-driven CRE-LacZ activity in PC12 – cell-based, CRE-LacZ reporter, forskolin-stimulated, primary screen (AID 1146); details: luminescence, 4.5 h, higher = more signal, called active from +8 up or from −8 down;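 also: PC12 cells with 6xCRE LacZ reporter stimulated by forskolin 10 µM; beta-galactosidase reporter signal reflecting CREB driven transcription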
[6] = biological target: Streptavidin (Streptomyces avidinii) (UniProt P22629); assay: compounds binding control protein streptavidin – biophysical, small-molecule microarray, 635/667 nm fluorescence, artefact control for SMM compound annotation, primary screen (AID 1147); details: higher = more signal;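 also: signal reflects streptavidin binding to arrayed compounds as a control protein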
Sequence of Streptavidin (Streptomyces avidinii) (P22629 whole entry, looked up): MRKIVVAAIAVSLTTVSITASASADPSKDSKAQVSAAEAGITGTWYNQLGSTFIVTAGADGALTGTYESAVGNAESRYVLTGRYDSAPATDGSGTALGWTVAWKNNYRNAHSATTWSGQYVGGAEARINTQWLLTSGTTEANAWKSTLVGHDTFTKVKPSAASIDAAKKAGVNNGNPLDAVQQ

[7] = probe aInhba binding on compound microarray – biochemical, small-molecule microarray, 635/667 nm fluorescence, primary screen (AID 1148); details: higher = more signal;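 also: score merges 667nm spot fluorescence with signal-to-noise for antibody binding to printed compounds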
Torsin-1A (Homo sapiens) [8] = biological target: Torsin-1A (Homo sapiens) (UniProt O14656); assay: TOR1A wild-type binding on microarray – cell lysate, small-molecule microarray, lysate, 635/667 nm, primary screen (AID 1149); details: COS7 hTOR1A-WT lysate, 635 nm fluorescence, higher = more signal
Sequence of Torsin-1A (Homo sapiens) (O14656 whole entry, looked up): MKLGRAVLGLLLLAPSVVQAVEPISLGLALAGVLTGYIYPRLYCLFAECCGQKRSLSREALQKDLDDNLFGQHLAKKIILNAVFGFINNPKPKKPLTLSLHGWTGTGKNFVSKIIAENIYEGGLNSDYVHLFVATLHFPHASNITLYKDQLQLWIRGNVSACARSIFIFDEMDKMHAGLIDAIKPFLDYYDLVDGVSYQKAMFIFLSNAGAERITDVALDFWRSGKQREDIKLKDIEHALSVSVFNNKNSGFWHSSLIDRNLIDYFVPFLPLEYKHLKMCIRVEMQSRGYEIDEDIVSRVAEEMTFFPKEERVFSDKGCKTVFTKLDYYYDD

Torsin-1A (Homo sapiens) [9] = biological target: Torsin-1A (Homo sapiens) (UniProt O14656); assay: torsin A mutant lysate binding on microarrays – cell lysate, small-molecule microarray, COS7 lysate, 635/667 nm fluorescence, primary screen (AID 1150); details: COS7 hTOR1A mutant lysate, 635 nm fluorescence, higher = more signal;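 also: score pools 667 nm emission and signal to noise measuring lysate protein binding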
[10] = system: Sonic hedgehog protein (Shh); assay: Sonic hedgehog microarray binding compounds – biochemical, small-molecule microarray, 635/667 nm fluorescence, primary screen (AID 1151); details: 635 nm fluorescence, higher = more signal;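 also: Shh protein binding to compounds spotted on small-molecule microarray slides; score combines spot fluorescence intensity with signal-to-noise across triplicate slides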
[11] = optical density shifts of acrAB sulA E. coli – strain DRC41, OD650, 48 h, E. coli filamentation inducer project, primary screen (AID 1152); details: higher = more signal, called active from +8 up or from −8 down;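 also: E. coli MC1000 strain DRC41 lacking acrAB efflux pump and sulA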
[12] = probe aLefty1 binding on compound microarray – biochemical, small-molecule microarray, 635/667 nm fluorescence, primary screen (AID 1153); details: higher = more signal;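 also: score merges spot fluorescence with signal-to-noise ratio from the scanned slide images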
[13] = plasmodial surface anion channel blockers, osmotic lysis – cell-based, P. falciparum Indochina, OD700, 1 h, primary screen (AID 1154); details: P. falciparum Indochina infected RBC osmotic lysis, higher = more signal, called active from +8 up or from −8 down
[14] = plasmodial surface anion channel blockers, osmotic lysis – cell-based, P. falciparum Indochina, OD700, 2 h, primary screen (AID 1155);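 also: lysis reports solute entry through the parasite surface anion channel PSAC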; details: P. falciparum Indochina infected erythrocytes, higher = more signal, called active from +8 up or from −8 down
[15] = changes in parasitized red cell lysis, either direction – P. falciparum Indochina, OD700, 3 h, PSAC antagonist project, primary screen (AID 1156); details: P. falciparum-infected erythrocytes, osmotic lysis, higher = more signal, called active from +8 up or from −8 down
[16] = plasmodial surface anion channel blockers, osmotic lysis – cell-based, P. falciparum Indochina, OD700, 18 h, primary screen (AID 1157); details: P. falciparum Indochina infected erythrocytes, osmotic lysis OD700, 18 h; higher = more signal, called active from +8 up or from −8 down
[17] = S6 kinase pathway phospho-S6 level changes – cell-based, A549, cytoblot, luminescence, serum-stimulated, primary screen (AID 1158); details: 5 h, higher = more signal;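 also: serum-stimulated A549 lung adenocarcinoma cells; signal is phosphorylated S6 detected by cytoblot immunostaining with HRP secondary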
[18] = biological target: NADPH oxidase 2 (Homo sapiens) (UniProt P04839); assay: compounds shifting NOX2 Amplex Red fluorescence – cell-based, HEK293-NOX2, PMA-stimulated, NOX inhibitor project, primary screen (AID 1159); details: 45 min, higher = more signal, called active from +8 up or from −8 down; also: test concentration not given here
Sequence of NADPH oxidase 2 (Homo sapiens) (P04839 whole entry, looked up): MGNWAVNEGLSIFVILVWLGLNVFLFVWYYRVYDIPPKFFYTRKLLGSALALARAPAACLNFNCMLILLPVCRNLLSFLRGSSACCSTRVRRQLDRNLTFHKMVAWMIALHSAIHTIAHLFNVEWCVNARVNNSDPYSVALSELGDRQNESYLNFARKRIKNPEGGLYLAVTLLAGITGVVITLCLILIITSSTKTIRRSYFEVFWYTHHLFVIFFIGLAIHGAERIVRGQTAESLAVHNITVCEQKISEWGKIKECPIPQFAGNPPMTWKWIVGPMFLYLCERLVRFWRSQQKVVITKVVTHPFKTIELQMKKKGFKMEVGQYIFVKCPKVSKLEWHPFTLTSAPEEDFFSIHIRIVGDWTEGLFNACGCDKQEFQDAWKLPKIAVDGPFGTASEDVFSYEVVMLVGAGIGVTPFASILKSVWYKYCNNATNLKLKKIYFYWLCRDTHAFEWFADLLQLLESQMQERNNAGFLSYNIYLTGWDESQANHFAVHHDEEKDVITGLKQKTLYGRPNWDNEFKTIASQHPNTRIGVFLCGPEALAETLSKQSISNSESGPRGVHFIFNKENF

[19] = biological target: NADPH oxidase 4 (Homo sapiens) (UniProt Q9NPH5); assay: compounds shifting NOX4 Amplex Red fluorescence – cell-based, HEK293-NOX4, tetracycline-induced, NOX inhibitor project, primary screen (AID 1160); details: HEK293-NOX4, Amplex Red H2O2 fluorescence, 45 min; higher = more signal, called active from +8 up or from −8 down
Sequence of NADPH oxidase 4 (Homo sapiens) (Q9NPH5 whole entry, looked up): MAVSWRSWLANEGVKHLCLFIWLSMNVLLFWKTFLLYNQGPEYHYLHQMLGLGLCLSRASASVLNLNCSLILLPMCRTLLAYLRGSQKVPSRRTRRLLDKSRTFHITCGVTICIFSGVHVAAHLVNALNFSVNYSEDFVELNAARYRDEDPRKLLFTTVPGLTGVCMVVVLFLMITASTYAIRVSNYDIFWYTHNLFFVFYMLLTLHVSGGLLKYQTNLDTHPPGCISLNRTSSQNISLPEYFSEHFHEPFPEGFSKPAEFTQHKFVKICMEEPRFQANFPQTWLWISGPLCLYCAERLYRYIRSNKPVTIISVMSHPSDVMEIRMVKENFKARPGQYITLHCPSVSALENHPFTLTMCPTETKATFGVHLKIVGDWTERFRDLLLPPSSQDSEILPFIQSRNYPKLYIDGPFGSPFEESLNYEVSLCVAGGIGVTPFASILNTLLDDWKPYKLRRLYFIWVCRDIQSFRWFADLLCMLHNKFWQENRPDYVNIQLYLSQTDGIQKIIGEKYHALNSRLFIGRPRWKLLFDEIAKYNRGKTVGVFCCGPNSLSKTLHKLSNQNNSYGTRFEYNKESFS

[20] = biological target: NADPH oxidase 5 (Homo sapiens) (UniProt Q96PH1); assay: compounds shifting NOX5 Amplex Red fluorescence – cell-based, HEK293-NOX5, NOX inhibitor project, primary screen (AID 1161); details: HEK293-NOX5, ionomycin, 45 min, higher = more signal
Sequence of NADPH oxidase 5 (Homo sapiens) (Q96PH1 whole entry, looked up): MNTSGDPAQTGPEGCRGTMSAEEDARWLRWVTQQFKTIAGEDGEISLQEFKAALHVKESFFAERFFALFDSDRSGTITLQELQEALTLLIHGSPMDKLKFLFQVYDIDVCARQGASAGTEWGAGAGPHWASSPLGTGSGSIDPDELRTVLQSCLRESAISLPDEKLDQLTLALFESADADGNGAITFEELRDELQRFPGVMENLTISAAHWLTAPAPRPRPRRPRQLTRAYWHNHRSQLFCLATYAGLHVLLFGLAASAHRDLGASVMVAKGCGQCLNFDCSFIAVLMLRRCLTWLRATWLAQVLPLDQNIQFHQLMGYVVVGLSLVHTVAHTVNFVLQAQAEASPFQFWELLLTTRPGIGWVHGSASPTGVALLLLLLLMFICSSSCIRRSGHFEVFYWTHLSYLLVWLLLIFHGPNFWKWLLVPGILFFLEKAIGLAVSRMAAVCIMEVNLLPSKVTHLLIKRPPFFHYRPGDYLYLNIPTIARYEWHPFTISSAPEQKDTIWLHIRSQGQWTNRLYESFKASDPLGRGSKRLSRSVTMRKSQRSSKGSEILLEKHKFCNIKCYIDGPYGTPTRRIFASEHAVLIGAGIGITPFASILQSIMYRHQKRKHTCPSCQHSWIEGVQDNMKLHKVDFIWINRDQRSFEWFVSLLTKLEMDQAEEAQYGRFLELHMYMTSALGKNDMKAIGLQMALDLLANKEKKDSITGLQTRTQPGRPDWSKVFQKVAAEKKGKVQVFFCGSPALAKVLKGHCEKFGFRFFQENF

Structure (SMILES)	composite z-score [1]	z-score [2]	z-score [3]	z-score [4]	z-score [5]	composite z-score [6]	composite z-score [7]	composite z-score (Torsin-1A (Homo sapiens) [8])	composite z-score (Torsin-1A (Homo sapiens) [9])	composite z-score [10]	z-score [11]	composite z-score [12]	z-score [13]	z-score [14]	z-score [15]	z-score [16]	z-score [17]	z-score [18]	z-score [19]	z-score [20]
CCOC(=O)C[C@H]1[C@H](OC(=O)c2cc3ccccc3oc2=O)[C@@H](NC(=O)c2ccc3ccccc3c2)c2cc(OCCCO)ccc2N1C(=O)Cc1ccc(OC)cc1	0.174	-0.361 (inactive)	-0.784 (inactive)	0.402 (inactive)	-0.931 (inactive)	1	-0.231	0.462	0.746	0.47	-0.62 (inactive)	-0.0479	7.22 (inactive)	0.935 (inactive)	0.703 (inactive)	0.525 (inactive)	-0.24	3.04 (inactive)	1.01 (inactive)	1.94
COCCOC(=O)N1C(=O)[C@@]2(c3cc(C#CCCO)ccc31)[C@H](C(=O)N1CCCCCCC1)[C@H]1C(=O)O[C@H](c3ccccc3)[C@H](c3ccccc3)N1[C@@H]2c1ccccc1OCCO	0.985	-2.07 (inactive)	0.893 (inactive)	0.0655 (inactive)	-0.823 (inactive)	2.6	1.3	1.22	1.62	1.68	-0.82 (inactive)	2.52	0.56 (inactive)	0.654 (inactive)	0.0531 (inactive)	0.336 (inactive)	-0.319	1.96 (inactive)	0.843 (inactive)	1.73
CC(C)(C)OC(=O)CC[C@]1(C(=O)N2CCCCC2)COC(c2ccc(OCCCO)cc2)=N1	0.784	-2.07 (inactive)	-0.984 (inactive)	-0.837 (inactive)	0.238 (inactive)	1.36	0.127	0.655	0.967	-0.65	1.12 (inactive)	-0.403	22.2 (active)	5.22 (inactive)	1.11 (inactive)	0.663 (inactive)	-0.515	-2.59 (inactive)	0.0723 (inactive)	-2.08
CCOC(=O)C1=CC[C@@H](c2ccccc2)N(S(=O)(=O)c2ccc(C)cc2)[C@H]1c1cccc(OC)c1	-0.134	-2.97 (inactive)	0.966 (inactive)	-0.424 (inactive)	0.576 (inactive)	0.717	0.135	0.4	0.314	-0.176	-0.999 (inactive)	0.535	0.792 (inactive)	0.779 (inactive)	-0.422 (inactive)	0.385 (inactive)	-0.245	0.537 (inactive)	0.489 (inactive)	0.732
CS(=O)(=O)CCOC(=O)C1=CC(CCCO)=CC(C2CC2)N(Cc2cccc(OC(F)(F)F)c2)C=C1C(=O)OCCS(C)(=O)=O (stereo not given)	0.0607	-1.21 (inactive)	0.154 (inactive)	4.86 (inactive)	0.0235 (inactive)	-0.358	0.0082	1.29	2.13	0.186	-1.07 (inactive)	0.0392	2.65 (inactive)	0.404 (inactive)	-0.352 (inactive)	0.675 (inactive)	-0.662	0.944 (inactive)	0.19 (inactive)	-1.29
O=C1c2ccccc2[C@](Cc2ccccc2I)(C(=O)NC2CC2)[C@H](c2ccc(CO)cc2)N1Cc1ccccc1C(F)(F)F	-0.15	-4.84 (inactive)	-0.0186 (inactive)	0.764 (inactive)	-0.5 (inactive)	0.671	1.25	0.147	0.16	0.792	-1.14 (inactive)	-0.0902	8.14 (active)	0.789 (inactive)	4.29 (inactive)	-0.165 (inactive)	2.18	0.459 (inactive)	-1.34 (inactive)	-2.92
CCOC(=O)C1=C[C@@H](c2ccccc2)N(S(=O)(=O)c2ccc(C)cc2)[C@H]1c1ccccc1	0.202	-1.91 (inactive)	-0.42 (inactive)	-0.275 (inactive)	0.294 (inactive)	1.1	0.0925	0.0157	0.176	0.212	-0.388 (inactive)	0.119	13.8 (active)	2.21 (inactive)	-0.657 (inactive)	0.708 (inactive)	-0.8	-0.395 (inactive)	-0.395 (inactive)	0.565
COc1cc2c(cc1OC)CN(C(=O)[C@@H]1[C@H]3C(=O)O[C@H](c4ccccc4)[C@H](c4ccccc4)N3[C@H](c3ccc(O)cc3)[C@@]13C(=O)Nc1ccc(C#CCCO)cc13)CC2	0.527	0.082 (inactive)	-0.403 (inactive)	-0.878 (inactive)	-0.231 (inactive)	0.819	-0.0493	-0.0185	0.45	0.655	-0.0186 (inactive)	-0.149	0.125 (inactive)	0.448 (inactive)	1.16 (inactive)	0.165 (inactive)	-0.42	0.777 (inactive)	0.152 (inactive)	0.532
C=C(COC)/C(=C/C[C@H](OC(C)=O)c1cccc(OCCO)c1)c1cnc2ccccc2c1	0.484	-0.184 (inactive)	0.167 (inactive)	3.72 (inactive)	0.298 (inactive)	1.46	0.109	1.24	0.583	2.11	-0.339 (inactive)	0.0999	15.2 (active)	2.65 (inactive)	1.41 (inactive)	0.872 (inactive)	-0.512	0.373 (inactive)	0.228 (inactive)	-0.167
CCCCCN1CC=CC23O[C@@H]4C=CCOC(=O)[C@@H]4[C@H]2C(=O)N(CCO)[C@@H]3C1=O (stereo not given in full)	-0.395	-0.143 (inactive)	1.13 (inactive)	-0.0818 (inactive)	-0.585 (inactive)	-0.958	-0.205	1.17	1.78	-0.456	-0.23 (inactive)	-0.25	0.0674 (inactive)	0.31 (inactive)	0.266 (inactive)	0.161 (inactive)	-0.53	1.52 (inactive)	0.713 (inactive)	1.23
COC(=O)C(CC#Cc1ccc2c(c1)[C@]1(C(=O)N2)[C@H](c2ccc(O)cc2)N2[C@H](c3ccccc3)[C@H](c3ccccc3)OC(=O)[C@H]2[C@@H]1C(=O)N1CCCCCCC1)C(=O)OC	0.851	-3.72 (inactive)	-1.77 (inactive)	-0.0515 (inactive)	-0.507 (inactive)	1.26	1.36	0.78	0.592	0.777	1.11 (inactive)	1.69	0.53 (inactive)	-1.11 (inactive)	-0.677 (inactive)	-2.43 (inactive)	3.01	0.953 (inactive)	0.181 (inactive)	1.63
CC(C)C[C@@H]1NC(=O)[C@@H]2C[C@H](C(=O)NCCCCCC[N+](C)(C)C)[C@H](c3cccc(OCCO)c3)N2C1=O	-0.391	-0.351 (inactive)	-0.226 (inactive)	-0.943 (inactive)	-0.153 (inactive)	-0.665	-0.128	-0.153	0.393	1.46	-0.407 (inactive)	0.22	6.26 (inactive)	1.35 (inactive)	-0.953 (inactive)	0.376 (inactive)	-0.797	2.3 (inactive)	1.31 (inactive)	2.51
[N-]=[N+]=Nc1ccccc1[C@@H]1OC(c2ccc(OCCCO)cc2)=N[C@]1(Cc1ccccc1)C(=O)NCc1ccccc1	0.792	-3.97 (inactive)	-0.065 (inactive)	0.143 (inactive)	-0.757 (inactive)	1.45	0.38	0.662	1.09	0.263	-0.165 (inactive)	0.703	31.6 (active)	29.2 (active)	3.08 (inactive)	7.04 (inactive)	-0.403	-2.11 (inactive)	1.15 (inactive)	0.377
O=C(O)[C@@H]1C[C@@H]2C(=O)N3CCC[C@H]3C(=O)N2[C@@H]1c1cccc(OCCO)c1	1.25	-0.0592 (inactive)	1.36 (inactive)	0.143 (inactive)	-0.382 (inactive)	3.76	1.95	2.99	2.12	2.02	0.807 (inactive)	2.57	2.94 (inactive)	0.591 (inactive)	-1.77 (inactive)	0.35 (inactive)	0.132	1.29 (inactive)	0.355 (inactive)	1.59
CC(C)[Si]1(C(C)C)OCc2cc(-c3ccc(-c4ccc(Cl)c(Cl)c4)o3)nc(CCc3ccccc3)c21	0.0947	-1.53 (inactive)	-0.612 (inactive)	-0.0247 (inactive)	1.6 (inactive)	-0.884	-0.179	-0.696	-0.436	0.3	0.785 (inactive)	-0.239	1.58 (inactive)	-0.0088 (inactive)	-0.263 (inactive)	-1.01 (inactive)	0.353	0.69 (inactive)	0.187 (inactive)	-0.402
C=C(/C(=C/C[C@H](OC(=O)c1ccncc1)c1ccccc1OCCO)c1cnc2ccccc2c1)C(C)C	0.733	-0.0956 (inactive)	-0.91 (inactive)	2.52 (inactive)	1.5 (inactive)	1.81	0.0471	1.06	1.07	2.01	-0.227 (inactive)	0.313	11.1 (active)	1.86 (inactive)	1.41 (inactive)	0.553 (inactive)	0.125	-1.71 (inactive)	-0.391 (inactive)	-0.914
CO[C@H]1O[C@H](CO)[C@@H](OC(=O)Nc2cccc(F)c2)[C@H](OC(=O)Nc2ccccc2-c2ccccc2)[C@H]1OC(=O)Nc1ccccc1-c1ccccc1	0.828	-5.99 (inactive)	0.0177 (inactive)	0.951 (inactive)	-0.986 (inactive)	0.379	0.208	0.937	0.663	1.23	-0.732 (inactive)	0.302	4.41 (inactive)	1.22 (inactive)	-2.85 (inactive)	0.937 (inactive)	-0.309	-5.73 (inactive)	-1.02 (inactive)	-1.21
